# From PubChem BioAssay (NCATS)
# Several values for one entry are separate records, joined by “and”; a condition that tells them apart may be missing. Identical values can stand only once. Records with an inconclusive call do not appear. A call without a number means that no potency is given here. A number with no mark means an inactive call. Activity calls are given as the source filed them. Calls follow the shape of the dose curve; as a rule, active = well fitted inhibition curve with a large enough effect; inconclusive = small, poorly fitted or top-dose-only effect; inactive = flat fitted curve, though single readings scatter.
# Tests used:
# HEK293 = test: Cytotoxic Profiling of Annotated Libraries Using Quantitative High-Throughput Screening (AID 1296008); conditions: Five cell lines viability, CellTiter-Glo ATP luminescence, 48-72 h; max response: active compounds read low
# How it was run: (§1)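 Compounds were pin-transferred onto cells and incubated 48 or 72 hr at 37 degree Celsius, 95% humidity. CellTiter-Glo was added, plates sat 10 min at room temperature, then ATP-coupled luminescence was imaged as the viability read-out.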
# MCC-26 = test: qHTS assay to identify novel small-molecules to repurpose for Merkel cell carcinoma treatment (AID 1296009); conditions: MCC and control cell lines, CellTiter-Glo viability, 72 h; series mostly up to 46 µM
# How it was run: (§2)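 qHTS format: cells treated with library compounds in DMSO across 8 (NPC) or 11 (MIPE) concentrations. Readout after 72 hr at 37 degree celsius was CellTiter-Glo luminescence.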
# NIH3T3 = test: Cytotoxic Profiling of Annotated Libraries Using Quantitative High-Throughput Screening (AID 1296008); conditions: Five cell lines viability, CellTiter-Glo ATP luminescence, 48-72 h; max response: active compounds read low
# How it was run: as §1
# HaCat [1] = test: as above; conditions: Five cell lines viability, CellTiter-Glo ATP luminescence, 48-72 h; max response: active compounds read low
# How it was run: as §1
# MCC-13 = test: qHTS assay to identify novel small-molecules to repurpose for Merkel cell carcinoma treatment (AID 1296009); conditions: MCC and control cell lines, CellTiter-Glo viability, 72 h; series mostly up to 46 µM
# How it was run: as §2
# P93_24 = test: qHTS profiling for inhibitors of Plasmodium falciparum proliferation (AID 504749); conditions: P. falciparum in erythrocytes, SYBR Green DNA, 72 h; series mostly up to 28.7 µM
# How it was run: (§3)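 Parasite proliferation within erythrocytes, 72 h exposure. Endpoint: SYBR Green I fluorescence after overnight lysis at room temperature. Controls: 0.29 uM artemisinin, DMSO.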
# P94_40 = test: as above; conditions: P. falciparum in erythrocytes, SYBR Green DNA, 72 h; series mostly up to 28.7 µM
# How it was run: as §3
# PAD = test: as above; conditions: P. falciparum in erythrocytes, SYBR Green DNA, 72 h; series mostly up to 28.7 µM
# How it was run: as §3
# PC15 = test: as above; conditions: P. falciparum in erythrocytes, SYBR Green DNA, 72 h; series mostly up to 28.7 µM
# How it was run: as §3
# PC26 = test: as above; conditions: P. falciparum in erythrocytes, SYBR Green DNA, 72 h; series mostly up to 28.7 µM
# How it was run: as §3
# PC49 = test: as above; conditions: P. falciparum in erythrocytes, SYBR Green DNA, 72 h; series mostly up to 28.7 µM
# How it was run: as §3
# SC27B = test: as above; conditions: P. falciparum in erythrocytes, SYBR Green DNA, 72 h; series mostly up to 28.7 µM
# How it was run: as §3
# TAB109 = test: as above; conditions: P. falciparum in erythrocytes, SYBR Green DNA, 72 h; series mostly up to 28.7 µM
# How it was run: as §3
# TAB113 = test: as above; conditions: P. falciparum in erythrocytes, SYBR Green DNA, 72 h; series mostly up to 28.7 µM
# How it was run: as §3
# TAB165 = test: as above; conditions: P. falciparum in erythrocytes, SYBR Green DNA, 72 h; series mostly up to 28.7 µM
# How it was run: as §3
# W2 = test: as above; conditions: P. falciparum in erythrocytes, SYBR Green DNA, 72 h; series mostly up to 28.7 µM
# How it was run: as §3
# CRL-7250 = normal cell line; test: Cytotoxic Profiling of Annotated Libraries Using Quantitative High-Throughput Screening (AID 1296008); conditions: Five cell lines viability, CellTiter-Glo ATP luminescence, 48-72 h; max response: active compounds read low
# How it was run: as §1
# KB-3-1 = test: as above; conditions: Five cell lines viability, CellTiter-Glo ATP luminescence, 48-72 h; max response: active compounds read low
# How it was run: as §1
# HACAT [2] = test: qHTS assay to identify novel small-molecules to repurpose for Merkel cell carcinoma treatment (AID 1296009); conditions: MCC and control cell lines, CellTiter-Glo viability, 72 h; at 44.8 µM (top of the series) unless noted
# How it was run: as §2
# Also: nearly all actives have a fitted effect of over 60% in size.
# Potency is read from the fitted curve at half-maximal effect.
smiles,measurement,setting,value
CCOC(=O)C1=C(C)NC(C)=C(C(=O)OCC)C1c1ccccc1/C=C/C(=O)OC(C)(C)C,Potency,HEK293,7.5 µM (active)
same,Potency,MCC-26,inactive
Cc1nc(N)nc(N)c1-c1ccc(Cl)c(Cl)c1,Potency,HEK293,1.06 µM (active)
same,Potency,NIH3T3,0.841 µM (active)
same,Potency,MCC-26,inactive
CC(C(O)c1ccccc1)N(C)CCOC(c1ccccc1)c1ccccc1 (stereo unspecified),Potency,HEK293,13 µM (active)
same,max response,HaCat [1],2.35%
same,Potency,MCC-13,inactive
same,Potency,MCC-26,inactive
CCCCCCCCCCCCCCCC[N+](C)(C)Cc1ccccc1,Potency,P93_24,1.12 µM (active)
same,Potency,P94_40,1.58 µM (active)
same,Potency,PAD,5.62 µM (active)
same,Potency,PC15,7.94 µM (active)
same,Potency,PC26,9.53 µM (active)
same,Potency,PC49,10 µM (active)
same,Potency,SC27B,1 µM (active)
same,Potency,TAB109,3.98 µM (active)
same,Potency,TAB113,14.1 µM (active)
same,Potency,TAB165,12.6 µM (active)
same,Potency,W2,4.26 µM (active)
same,Potency,HEK293,5.31 µM (active)
same,Potency,NIH3T3,11.9 µM (active)
O=[N+]([O-])c1ccc(O)c2ncccc12,Potency,PAD,inactive
same,Potency,PC15,inactive
same,Potency,PC26,inactive
same,Potency,PC49,inactive
same,Potency,TAB165,14.1 µM (active)
same,Potency,W2,10.7 µM (active)
same,Potency,HEK293,8.41 µM (active)
same,Potency,NIH3T3,15 µM (active)
same,Potency,MCC-13,11.9 µM (active)
same,Potency,MCC-26,13.3 µM (active)
Cc1cccc(N(C)C(=S)Oc2ccc3c(c2)C2CCC3C2)c1 (stereo unspecified),Potency,CRL-7250,29.9 µM (active)
same,max response,NIH3T3,-24.5%
same,Potency,MCC-13,inactive
same,Potency,MCC-26,inactive
Nc1cccc2c(N)cccc12,Potency,HEK293,34.4 µM (active)
same,outcome,HaCat [1],inactive
same,max response,KB-3-1,15.8%
same,outcome,HACAT [2],inactive [at 92 µM]
same,Potency,MCC-13,38.6 µM (active)
CCOC(=O)[C@H](CCc1ccccc1)N[C@@H](C)C(=O)N(CC(=O)O)C1Cc2ccccc2C1,max response,CRL-7250,0.8%
same,Potency,MCC-13,inactive
COC(=O)[C@H]1[C@H]2C[C@@H]3c4[nH]c5cc(OC)ccc5c4CCN3C[C@H]2C[C@@H](OC(=O)/C=C/c2ccc(O)c(OC)c2)[C@@H]1OC,Potency,HEK293,9.44 µM (active)
same,Potency,MCC-13,inactive
CCCc1ccc(OCC(=O)N2CCN(C(=O)COc3ccc(CCC)cc3OC)CC2)c(OC)c1,max response,CRL-7250,-1.28%
same,max response,HaCat [1],5%
same,max response,NIH3T3,0.399%
same,Potency,MCC-13,inactive
same,Potency,MCC-26,inactive
C[N+](C)(C)CCO,max response,KB-3-1,-9.9% and -0.543%
O=C1OC2(c3ccccc31)c1cc(I)c(O)c(I)c1Oc1c2cc(I)c(O)c1I,outcome,HaCat [1],inactive
same,max response,NIH3T3,-20.5%
same,outcome,HACAT [2],inactive
same,Potency,MCC-13,inactive
same,Potency,MCC-26,inactive
CCC(C(=O)OCCN1CCOC(c2ccccc2)C1C)c1ccccc1 (stereo unspecified),outcome,HaCat [1],inactive
same,max response,NIH3T3,-22.2%
same,outcome,HACAT [2],inactive
same,Potency,MCC-13,inactive
same,Potency,MCC-26,inactive
CC(C)(c1ccc(O)cc1)c1ccc(O)cc1,max response,HaCat [1],-13.2%
same,Potency,MCC-13,inactive
same,Potency,MCC-26,inactive
COc1ccc(OC(=O)N(CC(=O)O)Cc2ccc(OCCc3nc(-c4ccccc4)oc3C)cc2)cc1,max response,HaCat [1],-6.17%
same,max response,NIH3T3,0.554%
same,Potency,MCC-13,inactive
same,Potency,MCC-26,inactive
O=C1NC(c2cccc([N+](=O)[O-])c2)=CCN1c1ccccc1O,max response,KB-3-1,-1.53%
Nc1ncnc2nc[nH]c12,Potency,P93_24,inactive
same,Potency,P94_40,inactive
same,Potency,PAD,inactive
same,Potency,PC15,inactive
same,Potency,PC26,inactive
same,Potency,PC49,inactive
same,Potency,SC27B,inactive
same,Potency,TAB109,inactive
same,Potency,TAB113,inactive
same,Potency,TAB165,inactive
same,Potency,W2,inactive
same,outcome,HACAT [2],inactive
same,Potency,MCC-13,inactive
same,Potency,MCC-26,inactive
COC(=O)C1=C(C)NC(COC(N)=O)=C(C(=O)OC(C)C)C1c1cccc(Cl)c1Cl (stereo unspecified),Potency,NIH3T3,15 µM (active)
same,Potency,MCC-13,inactive
same,Potency,MCC-26,inactive
COc1ccc(-n2nc(CCC(=O)N(C)O)cc2-c2ccc(Cl)cc2)cc1,outcome,HaCat [1],inactive
same,outcome,HACAT [2],inactive
same,Potency,MCC-26,inactive
C/C(=C(/OCCOc1ccc(Cl)cc1)c1ccc(Cl)cc1Cl)n1ccnc1,max response,NIH3T3,-25.5%
same,Potency,MCC-13,inactive
